About 83,000 compounds went through this panel and 20% of them were active in at least one assay; those are over-represented in the sample as a whole.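 Interpretation: 100, growth as untreated; towards 0, rising growth inhibition; 0, no net growth; 0 to -100, cell death. Compounds scoring below 10 were considered active.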 Activity calls are given as the source filed them.

One test has as its system COLO 205 colon. Briefly: NCI-60 one-dose screen, 48 h (100 = growth as untreated, 0 = no growth, -100 = all killed). The note with it: 10 µM.
Consider `COC(=O)[C@@H]1[C@H](O)[C@H](C)[C@H](O)[C@@](C)(O)/C=C\C=C(C)C(=O)Nc2c(C)c(OC(C)=O)c3c(c2O)C(=O)C(C)=C2OCOC(=C23)C(C)=C[C@@](C)(O)[C@H](O)[C@@H](C)[C@H]1OC(C)=O`, for which the growth is 112% (inactive).

For `O=C(CC(C(=O)c1ccccc1)N1CCOCC1)c1ccccc1` (stereo not drawn), the growth is 58.5% (inactive).

Consider `COc1ccc(-c2nc(-c3nc4cc(Cl)c(F)cc4[nH]3)c3ccccn23)cc1`, for which the growth was 79.1% (inactive).

For the compound `CCCCCCCCCCCC[n+]1ccc(C(N)=O)cc1`, the growth was -73% (active).

As for `COC(=O)C1=NNC(=S)N(c2cc(C)[nH]n2)C(=O)C1`, the growth is 116% (inactive).

`CCN1Cc2c(/C=C/c3ccccc3)nc3ccc(OC)cc3c2N(c2cccc(Cl)c2)C1`: the growth is 81.8% (inactive).

Regarding `O=C(Nc1ccncc1)C(=O)c1cn(S(=O)(=O)c2cccc3ccccc23)c2ccccc12`, the growth was 101% (inactive).

Regarding `CCN(CC)CCOc1nc2cc(OC)c(OC)cc2c2c1-c1ccc(OC)cc1C2=O`, the growth is 72.7% (inactive).

Regarding `Nc1c(C(=O)Nc2cccc(F)c2)sc2nc3c(cc12)C(=O)CCC3`, the growth was -3.2% (active).

Regarding `CN(C)C=Nc1cc(Cl)ccc1Cl`, the growth was 109% (inactive).

Consider `CC12O[C@H](C[C@@H](O)[C@H]1O)n1c3ccccc3c3c4c(c5c6ccccc6n2c5c31)C(=O)N(CCCN)C4=O`, for which the growth is 12.9% (inactive).

Consider `S=C1SCC(c2ccccc2)S1` (stereo not drawn), for which the growth is 111% (inactive).

For `N=C(N)c1ccc(-c2ccc(-c3cccs3)o2)cc1`, the growth was -97.4% (active).

With `CC(C)(C)c1cc(Br)cc(C(C)(C)C)c1O`, the growth was 113% (inactive).

For the compound `COc1cc(C(=O)/C=C/c2cc(-c3cc(OC)c(OC)c(OC)c3)n[nH]2)cc(OC)c1OC`, the growth was -88.3% (active).

On to `COc1cc(NC(=O)CCSc2nc3ccc(Cl)cc3c(=O)n2Cc2ccccc2)cc(OC)c1OC`, for which the growth was 107% (inactive).

As to `COc1ccc(-c2nn(-c3cccc(NC(=O)Nc4cccc(C(F)(F)F)c4)c3)cc2-c2ccncc2)cc1Cl`, the growth was 1.37% (active).

For `COc1ccc(-c2nn(-c3cccc(NC(=O)c4ccc(Cl)c(Cl)c4)c3)cc2-c2ccncc2)cc1Cl`, the growth was 86.2% (inactive).

For the compound `CC(C)(C#N)Nc1ccccc1`, the growth was 109% (inactive).

As to `O=S(=O)(Nc1ccccn1)c1ccc(N=Nc2ccc(O)c3ncccc23)cc1`, the growth was 108% (inactive).

For `CC(C)C[C@H](NC(=O)[C@H](Cc1cccc2ccccc12)NS(=O)(=O)c1cccc2cccnc12)B(O)O`, the growth is -36.5% (active).

On to `COc1cc(Cl)cc(-c2nn(-c3cccc(NC(=O)Nc4ccc(Cl)c(C(F)(F)F)c4)c3)cc2-c2ccncc2)c1`, for which the growth was -48.3% (active).

As to `O=C(Nc1ccc(CN2CCc3nc4cc(O)c(O)cc4cc32)cc1)c1ccc(Cl)c(Cl)c1`, the growth was 99.4% (inactive).

In the case of `CN(C)Cc1cn(-c2ncc(-c3ccc(C(F)(F)F)cc3)c(NC3CCCCCC3)n2)nn1`, the growth was 70.9% (inactive).

Turning to `O=C(CSSCC(=O)c1ccc(Cl)cc1)c1ccc(Cl)cc1`, the growth is 104% (inactive).

Take `COc1ccc2c(c1OC)O/C(=C\c1ncc([N+](=O)[O-])n1C)C2=O`: the growth is -55.6% (active).

Regarding `Nc1ncn([C@@H]2O[C@H](CO)[C@@H](O)[C@H]2O)c(=O)n1`, the growth was 6.61% (active).

Take `CSC1=NCCCC1`: the growth is 113% (inactive).

As to `COc1ccc(/C=C2/CN(CCC#N)C/C(=C\c3ccc(OC)cc3)C2=O)cc1`, the growth is -52.3% (active).

For the compound `c1ccc([C@H]2CN3CCSC3=N2)cc1`, the growth is 106% (inactive).

In the case of `COc1cc(Cl)cc(-c2nn(-c3cccc(NC(=O)c4ccc(N5CCOCC5)c(C(F)(F)F)c4)c3)cc2-c2ccncc2)c1`, the growth was 52.7% (inactive).

As for `COc1ccc(OC)c(/C=C/c2nc(SCc3ccccc3)n(-c3ccc(Cl)cc3)n2)c1`, the growth was 114% (inactive).

Consider `COc1ccc(N=C2C(=Nc3ccc(OC)cc3)N(c3ccc(N(C)C)cc3)C(=S)N2c2ccc(OC)cc2)cc1`, for which the growth is 109% (inactive).

Regarding `CCCCCCN1CCN(Cc2ccc(N(CC)CC)cc2)C(=O)C1=O`, the growth was 6.83% (active).

In the case of `N#Cc1ncc(-c2ccc(C(F)(F)F)cc2)c(NCc2cc(C(F)(F)F)cc(C(F)(F)F)c2)n1`, the growth is -24.1% (active).

For `COc1ccc2c(c1)O/C(=C\c1ccc([N+](=O)[O-])s1)C2=O`, the growth was -30% (active).

`CCCCN(CCCC)c1cc(C(=O)CCCCCN)c2ccccc2n1`: the growth was 17.4% (inactive).

`O=C(O)CCCCSc1ncnc2nc[nH]c12`: the growth was 103% (inactive).

In the case of `O=C(Nc1cccc(-n2cc(-c3ccncc3)c(-c3ccc(O)c(Cl)c3)n2)c1)c1cc(C(F)(F)F)cc(C(F)(F)F)c1`, the growth is 94.8% (inactive).

The next test relates to DU-145 prostate. The test is described as above. Particulars: 10 µM.
On to `COC(=O)[C@@H]1[C@H](O)[C@H](C)[C@H](O)[C@@](C)(O)/C=C\C=C(C)C(=O)Nc2c(C)c(OC(C)=O)c3c(c2O)C(=O)C(C)=C2OCOC(=C23)C(C)=C[C@@](C)(O)[C@H](O)[C@@H](C)[C@H]1OC(C)=O`, for which the growth is 85.5% (inactive).

On to `O=C(CC(C(=O)c1ccccc1)N1CCOCC1)c1ccccc1` (stereo not drawn), for which the growth is 101% (inactive).

`COc1ccc(-c2nc(-c3nc4cc(Cl)c(F)cc4[nH]3)c3ccccn23)cc1`: the growth was 80.3% (inactive).

As for `CCCCCCCCCCCC[n+]1ccc(C(N)=O)cc1`, the growth is 43% (inactive).

Consider `COC(=O)C1=NNC(=S)N(c2cc(C)[nH]n2)C(=O)C1`, for which the growth is 107% (inactive).

Regarding `CCN1Cc2c(/C=C/c3ccccc3)nc3ccc(OC)cc3c2N(c2cccc(Cl)c2)C1`, the growth is 112% (inactive).

Take `O=C(Nc1ccncc1)C(=O)c1cn(S(=O)(=O)c2cccc3ccccc23)c2ccccc12`: the growth was 95.1% (inactive).

For the compound `CCN(CC)CCOc1nc2cc(OC)c(OC)cc2c2c1-c1ccc(OC)cc1C2=O`, the growth is 64.1% (inactive).

`Nc1c(C(=O)Nc2cccc(F)c2)sc2nc3c(cc12)C(=O)CCC3`: the growth is -12.7% (active).

In the case of `CN(C)C=Nc1cc(Cl)ccc1Cl`, the growth is 117% (inactive).

For the compound `CC12O[C@H](C[C@@H](O)[C@H]1O)n1c3ccccc3c3c4c(c5c6ccccc6n2c5c31)C(=O)N(CCCN)C4=O`, the growth is 60.8% (inactive).

Turning to `S=C1SCC(c2ccccc2)S1` (stereo not drawn), the growth is 125% (inactive).

Regarding `N=C(N)c1ccc(-c2ccc(-c3cccs3)o2)cc1`, the growth was 57.9% (inactive).

In the case of `CC(C)(C)c1cc(Br)cc(C(C)(C)C)c1O`, the growth is 113% (inactive).

On to `COc1cc(C(=O)/C=C/c2cc(-c3cc(OC)c(OC)c(OC)c3)n[nH]2)cc(OC)c1OC`, for which the growth was 4.4% (active).

With `COc1cc(NC(=O)CCSc2nc3ccc(Cl)cc3c(=O)n2Cc2ccccc2)cc(OC)c1OC`, the growth was 108% (inactive).

`COc1ccc(-c2nn(-c3cccc(NC(=O)Nc4cccc(C(F)(F)F)c4)c3)cc2-c2ccncc2)cc1Cl`: the growth was 22% (inactive).

As for `COc1ccc(-c2nn(-c3cccc(NC(=O)c4ccc(Cl)c(Cl)c4)c3)cc2-c2ccncc2)cc1Cl`, the growth is 92.1% (inactive).

`CC(C)(C#N)Nc1ccccc1`: the growth was 118% (inactive).

As to `O=S(=O)(Nc1ccccn1)c1ccc(N=Nc2ccc(O)c3ncccc23)cc1`, the growth was 27.6% (inactive).

Consider `CC(C)C[C@H](NC(=O)[C@H](Cc1cccc2ccccc12)NS(=O)(=O)c1cccc2cccnc12)B(O)O`, for which the growth is -20.7% (active).

`COc1cc(Cl)cc(-c2nn(-c3cccc(NC(=O)Nc4ccc(Cl)c(C(F)(F)F)c4)c3)cc2-c2ccncc2)c1`: the growth is 15.2% (inactive).

As to `O=C(Nc1ccc(CN2CCc3nc4cc(O)c(O)cc4cc32)cc1)c1ccc(Cl)c(Cl)c1`, the growth is 104% (inactive).

For `CN(C)Cc1cn(-c2ncc(-c3ccc(C(F)(F)F)cc3)c(NC3CCCCCC3)n2)nn1`, the growth is 89.3% (inactive).

With `O=C(CSSCC(=O)c1ccc(Cl)cc1)c1ccc(Cl)cc1`, the growth was 94.4% (inactive).

For `COc1ccc2c(c1OC)O/C(=C\c1ncc([N+](=O)[O-])n1C)C2=O`, the growth was -24.7% (active).

Take `Nc1ncn([C@@H]2O[C@H](CO)[C@@H](O)[C@H]2O)c(=O)n1`: the growth was 11.5% (inactive).

As for `CSC1=NCCCC1`, the growth was 118% (inactive).

Turning to `COc1ccc(/C=C2/CN(CCC#N)C/C(=C\c3ccc(OC)cc3)C2=O)cc1`, the growth is 5.29% (active).

For `c1ccc([C@H]2CN3CCSC3=N2)cc1`, the growth is 92.1% (inactive).

With `COc1cc(Cl)cc(-c2nn(-c3cccc(NC(=O)c4ccc(N5CCOCC5)c(C(F)(F)F)c4)c3)cc2-c2ccncc2)c1`, the growth is 93.3% (inactive).

On to `COc1ccc(OC)c(/C=C/c2nc(SCc3ccccc3)n(-c3ccc(Cl)cc3)n2)c1`, for which the growth was 77.7% (inactive).

As for `COc1ccc(N=C2C(=Nc3ccc(OC)cc3)N(c3ccc(N(C)C)cc3)C(=S)N2c2ccc(OC)cc2)cc1`, the growth was 85.7% (inactive).

For `CCCCCCN1CCN(Cc2ccc(N(CC)CC)cc2)C(=O)C1=O`, the growth is -7.77% (active).

In the case of `N#Cc1ncc(-c2ccc(C(F)(F)F)cc2)c(NCc2cc(C(F)(F)F)cc(C(F)(F)F)c2)n1`, the growth was 28.2% (inactive).

In the case of `COc1ccc2c(c1)O/C(=C\c1ccc([N+](=O)[O-])s1)C2=O`, the growth is -6.02% (active).

For the compound `CCCCN(CCCC)c1cc(C(=O)CCCCCN)c2ccccc2n1`, the growth is -81.1% (active).

With `O=C(O)CCCCSc1ncnc2nc[nH]c12`, the growth is 101% (inactive).

For `O=C(Nc1cccc(-n2cc(-c3ccncc3)c(-c3ccc(O)c(Cl)c3)n2)c1)c1cc(C(F)(F)F)cc(C(F)(F)F)c1`, the growth was 73.5% (inactive).

For the origin of these results see PubChem BioAssay (NCI).
